Laboratory results taken from the supplement of paper PMC6555819.

The sequences below were run on VDR:RXRa (NR concentration 270 nM, RXRa partner concentration 90 nM) (assay: PBM binding z-score (relative to random genomic background probes); higher = stronger binding; sequences stand for … in GC…GCGATTGACAGCGTAGAATGAAGG).
Experimental: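 Protein-binding microarray (Agilent 4x180K custom design, double-stranded 60-nt probes: 5' GC cap, 34-nt variable region, 24-nt constant primer region; full probe sequence given). Purified or IVT nuclear receptor:RXRα heterodimers (3:1 NR:RXRα, mostly 270:90 nM) or homodimers were incubated for 1 h in PBS with 2% milk and no ligand, then detected with Alexa488 antibodies. Fluorescence from o1-orientation probes (~5 replicates averaged) was converted to z-scores against 500 random hg19 background probes. Variable regions are seed direct-repeat (DR0–DR5) sites, all their single-nucleotide variants and half-site ablations.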
Sequence CAAACTAGGTCAAAGGTCAGAGTCGAGCCAACCA has a PBM binding z-score of 5.78.
GATACAGGGTCAACTAGAGGCCAGAGTATGGAAA was tested, and the PBM binding z-score was 4.98.
CGAACTAGGTCAAAGGATAGTGAAAGGCGACGTA was tested, and the PBM binding z-score was 1.12.
CCTTACGGGTCAAGGTTATCGCACGGGTGGTACG was tested, and the PBM binding z-score was 3.69.
CGGACTAGGTCAAAGGACAGTGAAAGGCGACGTA gave a PBM binding z-score of 1.16.
GATACAGGGTCAAGGCCAGAGTACGCGTATTGAT showed a PBM binding z-score of 4.28.
For ACTAGTTGCTCAGCTGAGGTCACACACAATTCGG, the PBM binding z-score was 3.65.
Sequence CCGAGTAGGTTACGAGGGGGCACTCAGTGCGAAT has a PBM binding z-score of 4.68.
Work on CCTACTGGGCCAAAGGTCTTTGATTCCAATGCTC yielded a PBM binding z-score of -0.283.
CAAACTAGGTCACCGGAAGGTCATAGTCCGCATG gave a PBM binding z-score of 5.66.
For CTATGTAGGTTAAGCGGGTCATTCAGTTTGAAAG, the PBM binding z-score was 5.74.
Sequence CCTAGCAGGCCAATCGGGGTCACTCAAGGCTTGA has a PBM binding z-score of 5.36.
ATCGAAAGGTCGAAGGTCAGTATACCCACCCGAA gave a PBM binding z-score of 4.35.
CGAACTAGGTCATCAGGACAGTGAAGAGGTTGGA gave a PBM binding z-score of 1.89.
Sequence AACGAAAGGTCGACGAGGTGAGTATACACCGTTT has a PBM binding z-score of 5.12.
In the case of CGAACTAGGTCAGAACAGGACAGTTAAGGATGAT, the PBM binding z-score is reported as 1.02.
CTAACTAGGTCACGAAAGGTCAAAGTCGAATGAC was tested, and the PBM binding z-score was 6.76.
CCGGGTAGGTTACGAGGGGGCATTCAGTGCGAAT gave a PBM binding z-score of 5.31.
Work on CTCGAAAGGTCGTGGTCAGGTGAGTATACCAAAC yielded a PBM binding z-score of 3.61.
CCGAGTAGGTTACGAGGGGGGATTCAGTGCGAAT was tested, and the PBM binding z-score was 3.17.
With CTATGTAGGTTAAGGGGGTCATCCAGTTTGAAAG the PBM binding z-score was 7.32.
CGAATTAGGTCAAAGGACAGTGAAAGGCGACGTA gave a PBM binding z-score of 1.65.
ATCGAATGGTCGAAGGTGAGTATACCCACCCGAA showed a PBM binding z-score of -0.0843.
With CCTAGATGGTCAGGAGGTCACACACCGGATATGA the PBM binding z-score was 3.76.
CCTAGTTGGTCAGGTGGTCACACACCGGATATGA gave a PBM binding z-score of 0.156.
Sequence CCGAGTAGGTTACGAGGGGGCAGTCAGTGCGAAT has a PBM binding z-score of 3.95.
Sequence CATACCGGGTCAGCTAGGCCAGAGTAGGGACGGC has a PBM binding z-score of 2.57.
In the case of TCATATAGGTTAAGGTGAAAGTCGAACGATATGA, the PBM binding z-score is reported as 0.985.
TGTCAGAGTTCAAAGGTAACGTAAGTATCCACAC was tested, and the PBM binding z-score was 5.75.
ATATGTAGGTTCCATCCGGGTCATTCAGGCTATG showed a PBM binding z-score of 3.22.
ATATGGAGGTTAGGGTCATTCAGAAAGTAGGGAA was tested, and the PBM binding z-score was 4.64.
CGTCCAAGGTCAATGCTAGCTCAGTGAAAGCATT gave a PBM binding z-score of 3.63.
In the case of ATCGAAAGGTCGTCGAGGTGAGTATACACCGTTT, the PBM binding z-score is reported as 5.7.
Work on TCGAGTAGGTTACGGGGGCACTCAGGGATGAAGA yielded a PBM binding z-score of 3.33.
In the case of CTATGTAGGTTAAGGGGGTCATACAGTTTGAAAG, the PBM binding z-score is reported as 7.05.
Work on CTATGTAGGGTAAGGGGGTCATTCAGTTTGAAAG yielded a PBM binding z-score of 7.01.
CGGCCAAGGTCAAAGGTCAGTGAAGAGATGACGG gave a PBM binding z-score of 6.67.
ATATGTAGGTTAGGGTCATTAAGAAAGTAGGGAA showed a PBM binding z-score of 3.86.
GCTGCTAGGTTAACTGATGGTCAGCTAAAGCTCG showed a PBM binding z-score of -0.182.
GATAGTTGGTCAGTAAAAGGTCACACACCGGTCG showed a PBM binding z-score of 3.94.
